# ALR inh: blocks human ALR sulfhydryl oxidase activity | purified ALR, DTT oxidation, H2O2 HRP-luminol luminescence | inhibition, % (concentration not given with the values) | 290,000 compounds, 3.8% hits;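 active means mean replicate inhibition above about 79%, with every replicate also reaching it, limit read from the data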
# ERp5 block: ERp5 (human) disulfide isomerase inhibition. ERp5 insulin aggregation, absorbance 650 nm, 90 min. inhibition, % at 9.99 µM. Q15084. 350,000 compounds, 0.05% hits;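 active means mean replicate inhibition above about 25%, with every replicate also reaching it, limit read from the data, passing the limit was not always enough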
# ARNT-TACC3 inh: disrupts binding between human ARNT and TACC3; AlphaScreen His-ARNT PAS-B/GST-TACC3 binding, luminescence; TACC3 fragment carries E629A point mutation; inhibition, % at 9.99 µM; 390,000 compounds, 0.66% hits; AID 623870; Q9Y6A5;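 active means mean inhibition of replicates at least 50% and at least half of replicates each reaching 50%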;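 further: 0% = complete ARNT plus TACC3 wells and 100% = ARNT alone without TACC3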
# PglD inh: blocks C. jejuni PglD acetyltransferase activity. 360,000 compounds, 0.098% hits. inhibition, % at 12.5 µM. purified PglD enzyme, DTNB colorimetric CoA detection; in the data active means inhibition above about 16%, passing the limit was not always enough
# PDI turbidity: PDI (human) enzyme inhibition; AID 588391; 350,000 compounds, 0.052% hits; PDI insulin aggregation turbidity, A650, 90 min; inhibition, % at 10 µM;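 active means mean inhibition across replicates of 30% or more, whatever share of single replicates reach that level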
# Target sequence (P07237 whole entry, looked up): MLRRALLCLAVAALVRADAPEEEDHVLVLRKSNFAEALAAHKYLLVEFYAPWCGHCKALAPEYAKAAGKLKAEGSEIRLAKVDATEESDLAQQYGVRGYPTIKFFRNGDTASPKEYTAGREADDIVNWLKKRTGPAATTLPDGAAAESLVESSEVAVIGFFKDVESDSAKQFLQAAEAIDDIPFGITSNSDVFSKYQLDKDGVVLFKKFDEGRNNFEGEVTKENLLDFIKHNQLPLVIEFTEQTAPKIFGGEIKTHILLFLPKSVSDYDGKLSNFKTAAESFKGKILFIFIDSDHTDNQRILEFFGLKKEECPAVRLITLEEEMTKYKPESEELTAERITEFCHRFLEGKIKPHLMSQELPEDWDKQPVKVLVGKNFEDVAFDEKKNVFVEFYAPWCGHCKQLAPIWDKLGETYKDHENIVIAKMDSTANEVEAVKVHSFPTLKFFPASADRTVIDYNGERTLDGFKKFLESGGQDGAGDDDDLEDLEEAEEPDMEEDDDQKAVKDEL
# NRP1-CendR mod: NRP-1/CendR interaction modulation; O14786; FAM-RPARPAR peptide binding to NRP-1, fluorescence polarization; inhibition, % at 25 µM; 360,000 compounds, 0.85% hits; AID 602438;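 active means inhibition or corrected inhibition above about 18%, plus a signal ratio from 0.5 to 1.5, limit read from the data, passing the limit was not always enough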
# PglD confirm: confirmation of Campylobacter jejuni PglD acetyltransferase inhibitors | AID 743156 | Purified C. jejuni PglD, DTNB absorbance 412 nm | shares compounds with PglD inh | inhibition, % at 20 µM | 320 tested, under 10 active;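 active means mean inhibition across replicates of at least 20% with every single replicate also at 20% or more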;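 further: initial rate of CoA release by acetyl transfer from AcCoA to the UDP-4-amino sugar; 0% = median of neutral control wells and 100% = median of positive control wells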
# * hit, by the source's call; ? = inconclusive; nt = not tested or not shown. Shown is part of a subset that was picked to be rich in hits.
SMILES,ALR inh,ERp5 block,ARNT-TACC3 inh,PglD inh,PDI turbidity,NRP1-CendR mod,PglD confirm
O=C(COC(=O)c1cccc(F)c1)Nc1cccc(S(=O)(=O)N2CCCCC2)c1,nt,-5,nt,22*,-1,-7,-2
CC(=O)Nc1nc(C)c(S(N)(=O)=O)s1,-10,nt,-1,24*,-11,-6,-6
CC1CCC2(CC1)NC(=O)N(CC(=O)NCc1ccc(Cl)cc1)C2=O (centres undefined),2,-3,-3,21*,-9,12,1
C=CCNC(=S)Nc1ccc2nsnc2c1,-33,nt,3,nt,-4,7,nt
Cc1ccccc1OCC(=O)NNC(=S)NC(=O)c1ccccc1[N+](=O)[O-],nt,2,-1,5,14,-7,nt
NS(=O)(=O)c1ccc(NC(=O)CSc2ncnc3ccccc23)cc1,-4,3,nt,nt,0,-8,nt
O=C1N=C2SCCN2/C1=C\c1ccc(Cl)cc1,6,nt,-3,30*,13,0,-2
O=C(NCCN1CCOCC1)c1ccc2c(c1)N(Cc1ccc(F)cc1)C(=O)CS2,-14,?,2,nt,-2,-4,nt
O=S(=O)(Nc1cccc(F)c1)c1cccc2nsnc12,-10,-9,10,-2,1,7,nt
Cc1ccccc1Cn1c(=O)n(Cc2ccco2)c(=O)c2ccccc21,1,nt,nt,42*,-7,-9,7
Cc1cc(/C=C2/C(=N)N3C(=NC2=O)SN=C3S(C)(=O)=O)c(C)n1-c1ccccc1F,91*,nt,nt,nt,-4,-13,nt
CC(C)c1cccc(-c2csc(C(C)(O)c3ccc(F)c(F)c3)n2)c1 (centres undefined),nt,5,nt,24*,2,16,3
C[C@H]1CN([C@@H](C)CO)S(=O)(=O)c2ccc(-c3ccccc3)cc2O[C@H]1CN(C)Cc1ccccn1,nt,-27,3,-1,nt,nt,nt
O=C(C[C@@H]1CC[C@H]2NC[C@@H](O)COC[C@@H]2O1)N1CCc2ccccc2C1,nt,nt,-37,1,nt,nt,nt
CC(=O)Nc1ccc(NC(=O)COc2ccc(S(=O)(=O)N3CCCC3)cc2)cc1,-2,4,nt,-2,3,2,nt
COCC(=O)NCCNc1nc2ccc(C)cc2cc1C,-6,nt,nt,41*,-4,3,-3
Cc1ccc(NCc2nnc(SCC(N)=O)o2)c(C)c1,39,-4,-4,nt,-1,-2,nt
Cc1c(C(=O)Nc2ccccc2C(=O)N2CCCC2)cccc1[N+](=O)[O-],-17,7,3,23*,-14,3,2
CO[C@H](CN(C)Cc1cc(F)ccc1F)[C@@H](C)CN(C(=O)Nc1ccc(F)cc1)[C@@H](C)CO,nt,0,1,-3,nt,nt,nt
COCc1cn(CC[C@H]2CC[C@H](NC(=O)c3ccccc3)[C@@H](CO)O2)nn1,nt,-6,-5,5,nt,nt,nt
COc1ccccc1Nc1nc(-c2cccnc2)cs1,53,-1,-3,12,7,12,nt
COCCCNC(=O)c1cccc2c(-c3cccc(C(N)=O)c3)coc12,nt,-3,nt,28*,-6,-1,-4
CC(C)(C)OC(=O)NCCC(=O)N/N=C/c1ccc2ncccc2c1,0,-1,8,-3,7,-11,nt
COCCNC(=O)C[C@@H]1CC[C@@H]2[C@H](COC[C@@H](O)CN2C(=O)c2cc(Cl)cc(Cl)c2)O1,nt,-4,-7,5,nt,nt,nt
Cc1sc2ncnc(N/N=C/c3ccc(O)cc3)c2c1C,72,-7,41,-3,2,4,nt
Cc1c(O)ccc(C(=O)CN2CCN(c3ccccc3F)CC2)c1O,9,nt,1,-1,17,5,nt
COc1cccc(NC(=O)N(C)C[C@@H]2OCc3cnnn3CCCC(=O)N([C@H](C)CO)C[C@H]2C)c1,nt,-1,-11,1,nt,nt,nt
CC(=O)Nc1nnc(S(N)(=O)=O)s1,-9,3,-5,0,-6,-3,nt
Cc1ccc(S(=O)(=O)Nc2cccc3c2O[C@@H](CN(C)S(=O)(=O)c2cccs2)[C@H](C)CN([C@@H](C)CO)C3=O)cc1,nt,-20,7,3,nt,nt,nt
CO[C@H]1CN(C)C(=O)c2ccc(NC(=O)Nc3c(C)noc3C)cc2OC[C@H](C)N(CCC(F)(F)F)C[C@@H]1C,nt,-5,nt,nt,nt,nt,nt

# From PubChem BioAssay
